Hits are enriched below; roughly 0.96% of the tested compounds scored in any of these assays.
TRHR agonist – activates the human TRH receptor | P34981 | TRHR cells, calcium flux fluo-8, FDSS agonist mode | activation, % at 2 µM | hit rate 0.18% among 360,000 | AID 493084; in the data active = activation above about 30%; note: 0% is about no effect
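TRHR-expressing cells, plated overnight in medium with 10% serum, were loaded with fluo-8 calcium dye at room temperature. After a 10 s baseline, library compound was pin-added and calcium release was recorded kinetically (ex 480/em 530) as agonist response.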
TRHR enhancer – allosterically enhances the human TRH receptor. AID 493056. TRHR cells, fluo-8 calcium fluorescence, EC20 TRH enhancement. enhancement, % at 2 µM. P34981. hit rate 0.66% among 360,000; in the data active = enhancement above about 30%; note: 0% is about no effect
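Enhancer read-out: after compound pinning and an initial kinetic agonist-mode read, an EC20 of TRH (10 nM final) was injected and fluo-8 calcium signal (Ex 480/Em 530) followed at 1 s/cycle for 100 cycles in TRHR-expressing cells.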
TRPV1 ag – human TRPV1 agonism. hit rate 0.19% among 320,000. TRPV1-expressing cells, Fluo-8 calcium influx, agonist mode. Q8NER1. AID 540275. activation, % at 8.33 µM; in the data active = activation above about 80%; inconclusive = between about 30% and that limit; note: 0% is about no effect
Target sequence (Q8NER1 whole entry, looked up): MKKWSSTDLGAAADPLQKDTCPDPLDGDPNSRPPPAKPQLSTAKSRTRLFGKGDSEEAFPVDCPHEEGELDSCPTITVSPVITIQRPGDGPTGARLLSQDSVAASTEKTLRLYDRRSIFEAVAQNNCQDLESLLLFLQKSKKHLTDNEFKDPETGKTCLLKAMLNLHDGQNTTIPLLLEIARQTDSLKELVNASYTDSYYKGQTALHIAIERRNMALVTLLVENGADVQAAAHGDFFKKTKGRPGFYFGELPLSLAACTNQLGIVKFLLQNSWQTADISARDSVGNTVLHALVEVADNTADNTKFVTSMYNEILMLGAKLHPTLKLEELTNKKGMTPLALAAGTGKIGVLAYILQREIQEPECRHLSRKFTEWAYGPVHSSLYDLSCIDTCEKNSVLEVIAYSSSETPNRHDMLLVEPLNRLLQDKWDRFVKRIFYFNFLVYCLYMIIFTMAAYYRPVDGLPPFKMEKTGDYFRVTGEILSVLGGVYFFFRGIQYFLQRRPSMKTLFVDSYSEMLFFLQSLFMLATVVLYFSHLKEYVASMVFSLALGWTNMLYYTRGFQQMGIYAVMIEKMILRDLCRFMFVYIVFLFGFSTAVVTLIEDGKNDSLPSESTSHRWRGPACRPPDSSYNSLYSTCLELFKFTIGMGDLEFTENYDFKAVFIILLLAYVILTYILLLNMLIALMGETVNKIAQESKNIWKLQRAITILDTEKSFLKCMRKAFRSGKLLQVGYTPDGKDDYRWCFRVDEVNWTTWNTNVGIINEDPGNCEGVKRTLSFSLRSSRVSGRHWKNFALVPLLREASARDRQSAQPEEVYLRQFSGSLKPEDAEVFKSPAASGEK
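Cells expressing TRPV1 were dye-loaded with Fluo-8 and read kinetically: 10 s baseline, 3 min after compound (agonist portion), then 2 min after EC20 capsaicin (allosteric enhancer portion). Calcium-bound dye fluorescence at 480/520 nm.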
TRPV1 PAM – human TRPV1 potentiation; Q8NER1; TRPV1-expressing cells, Fluo-8 calcium influx, capsaicin EC20 potentiation; potentiation, % at 8.33 µM; hit rate 0.02% among 320,000; AID 540277; in the data active = potentiation above about 80%; inconclusive = between about 30% and that limit; note: 0% is about no effect
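Fluo-8 calcium influx in TRPV1-expressing cells, kinetic read (ex 480/em 520 nm). Compound added and read 3 min for agonist activity, followed by capsaicin at EC20 final and 2 min further read for enhancement.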
TRPML1 ag – agonists of human TRPML1 channel; Q9GZU1; TRPML1-expressing cells, Ca2+ dye fluorescence, FDSS; activation, % (concentration not given with the values); hit rate 0.12% among 410,000; AID 624414; in the data active = activation above about 50%; inconclusive = mostly about 30% to 49%; note: 0% is about no effect
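Tetracycline-induced TRPML1-DL cells are seeded and incubated overnight before loading with a no-wash Ca2+ dye and quencher. Agonist activity is taken from the 110 s fluorescence read following compound pin-transfer on an FDSS, before EC80 54-4 challenge.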
TRPML1 blocker – blocks the human TRPML1 channel; TRPML1-inducible cells, Ca2+ dye fluorescence, FDSS; active compounds read low; inhibition of EC80 agonist-evoked calcium signal; activity change, negative = inhibition, % (no concentration beside the values); hit rate 0.02% among 390,000; AID 624415; in the data active = activity change below about -50%; inconclusive = between about -30% and that limit;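 note: stimulus is agonist 54-4 at its EC80 concentration; % is set by controls: 0 for no effect and ±100 for the full control effect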
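Tet-induced TRPML1-DL cells loaded with Ca8 no-wash calcium dye were read kinetically on FDSS. Compound addition was followed by EC80 agonist 54-4 (4 uM final); inhibition was read over 110 s.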
The depositor's hits bear a star; ? = inconclusive; · = not tested or not shown; ! = not confirmed by another sample.

SMILES	TRHR agonist	TRHR enhancer	TRPV1 ag	TRPV1 PAM	TRPML1 ag	TRPML1 blocker
CC(=O)c1sc2nsc(SCCN3CCOCC3)c2c1N	0	-13	14	-23	1	-12
Cc1ccc(C(=O)Oc2oc(-c3ccccc3)nc2C=Nc2ccc(N(C)C)cc2)cc1	0	8	-5	-10	2	-13
CC(C)C[C@H](N)c1cn([C@@H](CCCCN)C(=O)N2CCNCC2)nn1	0	31*	0	21	0	11
CN(C)c1ccc(/C=C2\C(=N)N3N=C(CC(=O)N4CCCC4)SC3=NC2=O)cc1Br	1	-6	0	-5	1	-19
COc1ccc(C2Nc3ccccc3C(=O)N2Cc2ccccc2)cc1COc1ccc(Cl)cc1Cl (stereo not given)	0	0	-4	0	·	·
O=C(NCCN1CCCCC1)Nc1ccccc1F	0	1	-2	6	3	35
COc1ccc(OC)c(NS(=O)(=O)c2ccc(N3CCCC3=O)cc2)c1	0	34*	-1	0	0	-11
CC(C)c1cc2c(s1)c1cnn(Cc3ccccc3F)c(=O)c1n2C	0	-2	·	·	·	·
CCCCn1c(=O)c(CCC(=O)OCC(=O)NC(=O)NCCC(C)C)nc2ccccc21	0	30*	3	0	2	6
CCOc1ccc(NC(=O)Nc2cnccn2)cc1	0	36*	?	-10	0	21
O=C(C[n+]1ccccc1Cl)c1ccccc1	·	·	·	·	0	·
CC(=O)NCCCc1nc2ccccc2n1Cc1cc(C)ccc1C	0	0	89*	2	1	-24
O=C(COC(=O)c1ccc2ncsc2c1)NC(=O)C1CCCCC1	·	·	·	·	0	·
Cc1cccc(CC(=O)c2c[nH]c3ccccc23)c1	1	31*	29	-10	1	6
C/C(=N\Nc1ccc([N+](=O)[O-])cc1[N+](=O)[O-])c1ccc(-n2nncc2C(C)(C)C)cc1	0	7	-2	8	76*	-2
Cn1c(=O)n(-c2ccc(C(C)(C)C#N)cc2)c2c3cc(-c4cnc5ccccc5c4)ccc3ncc21	·	·	·	·	-1	·
CC(C)(C)CC(C)(C)N=C1Nc2ccc([N+](=O)[O-])cc2N[C@]12C[C@H]1CCCC(=O)N3CC[C@@H](C2)[C@@H]13	·	·	·	·	5	·
CN(C)c1ccc(/C=C2\C(=N)N3N=C(CC(=O)N4CCCCC4)SC3=NC2=O)cc1	31*	1	?	0	26	9
C=C1C=C(C(F)F)n2ncc(C(=O)NCc3ccc(Cl)cc3Cl)c2N1	·	·	·	·	-1	·
COc1cc2nc(NC3CCN(C)CC3)nc(NC3CCN(C)CC3)c2cc1OC	·	·	·	·	-1	·
CN(C)c1ccc(C(C(=O)NCC2CCCO2)N(C(=O)c2snc(C(N)=O)c2N)c2ccccc2)cc1 (stereo not given)	0	7	2	10	0	-7
O=C(O)c1ccc(-c2ccc(/C=N/Nc3ccc([N+](=O)[O-])cc3)o2)cc1	123*	36*	?	-6	·	·
O=C(/C=C/c1ccccc1)CC(O)(c1ccccc1)C(F)(F)C(F)F (stereo not given)	0	6	-1	8	59*	-6
COc1ccc(S(=O)(=O)N2CCN(Cc3ccccc3)CC2)cc1OC	0	35*	12	-9	-1	18
CCOC(=O)[C@H]1[C@H]2COc3ccc(OC)cc3[C@@H]2N2C(=O)c3cc(OC)ccc3NC(=O)[C@@]12C	0	0	97*	5	-1	80
SMILES	TRHR agonist	TRHR enhancer	TRPV1 ag	TRPV1 PAM	TRPML1 ag	TRPML1 blocker
CC(C)(C)OC(=O)N1CCC(c2c(C(=O)N3CCCCC3)cnn2-c2ccc(F)cc2F)CC1	1	-8	·	·	0	-12
O=C1CC(c2ccco2)CC2=C1C(c1ccc(O)cc1)n1nc(C(F)(F)F)nc1N2 (stereo not given)	-1	-2	1	12	1	-25
CC(C)CC(NC(=O)c1cccc(Cl)c1)C(=O)O (stereo not given)	1	8	-2	7	0	-2
C/C(=N\NC(=O)CCCNc1ccc(C)cc1)c1ccccn1	-1	32*	6	-1	-1	10
CCOC(=O)c1cnc(-n2nc(C)cc2C)nc1Nc1ccc2c(c1)OCO2	-1	33*	2	7	·	·
CN(C)C(CNC(=O)c1ccc(-c2ccccc2)cc1)c1ccccc1 (stereo not given)	1	31*	0	12	0	-1
COc1ccc(Cn2nnnc2C(c2ccccn2)N2CCN(c3cc(Cl)ccc3C)CC2)cc1 (stereo not given)	2	1	15	0	74*	-14
Cc1cc(=O)[nH]c(SCC(=O)Nc2ccc3c(c2)OCCO3)n1	0	32*	1	6	1	16
COc1cc(OC)c(CN2CCC(Cc3ccccc3)CC2)cc1Br	2	3	-4	-21	1	-6
COc1cc2c(NC3CCN(C)CC3)nc(N3CCCN(C)CC3)nc2cc1OCCCCCCN(C)C	·	·	·	·	0	·
C[N+]1(CC(=O)c2ccc(Cl)c(Cl)c2)CCOCC1	·	·	·	·	0	·
CCOC(=O)c1sc(=S)[nH]c1C	·	·	·	·	0	-18
Cc1[nH]nc2c1C(c1ccc(-c3ccc(Cl)cc3)o1)C(C#N)=C(N)O2 (stereo not given)	0	31*	3	5	1	-2
COc1cc(/C=C2/SC(=S)N(CC3CCCO3)C2=O)ccc1O (stereo not given)	64*	8	16	-8	?	3
CSc1ccccc1NC(=O)CN(C1CCCCC1)S(C)(=O)=O	0	-12	0	-16	0	-10
Cc1ccc(NC(=O)c2ccc3c(c2)CCN3S(C)(=O)=O)cc1	·	·	·	·	-1	2
COc1ccccc1NC(=O)Cn1c(=O)n(Cc2ccco2)c(=O)c2cccnc21	0	-3	·	·	0	-1
O=C1c2ccccc2C(=O)N1c1cccc(N2C(=O)c3ccccc3C2=O)n1	·	·	·	·	0	·
O=C(Cn1nc(C(=O)O)c2ccccc2c1=O)Nc1cc(Cl)ccc1-n1cncn1	-1	37*	0	-2	-1	3
O=C(O)c1ccc2c(=O)[nH]c(CCl)nc2c1	1	33*	1	8	-1	-14
COc1ccc(N(C(=O)c2snc(C(N)=O)c2N)C(C(=O)NC2CCCC2)c2ccc(F)cc2)c(OC)c1 (stereo not given)	-1	0	-4	-3	1	?
CC(=O)Nc1sc(N/N=C\c2ccccc2F)nc1-c1cccs1	0	36*	1	-3	0	-13
C#CCOCCOCCOCCNc1nc(N2CCN(C(=O)[C@H](CCCCN)n3cc([C@@H](N)C(C)CC)nn3)CC2)nc(N2CCN(C(=O)[C@H](CCCCN)n3cc([C@@H](N)CO)nn3)CC2)n1 (stereo not given in full)	0	37*	-3	28	·	·
CC(C)(C)n1nnnc1C(c1ccc(F)cc1)N(Cc1ccc(F)cc1)Cc1ccco1 (stereo not given)	1	-12	19	5	?	-27
COc1ccc(CCNc2ncnc3c2c(-c2ccccc2)cn3-c2ccc(Cl)cc2)cc1OC	1	-8	·	·	77*	-18
Cc1cccc(CCN2C(Nc3ccccc3)=NC[C@@H]2CC(C)C)c1	41*	-24	20	-55	26	-2
Oc1ccc(Br)cc1C1C=C(c2ccc3c(c2)OCO3)NC(c2ccc(F)c(Br)c2)N1 (stereo not given)	2	-3	11	15	3	-6

Source: PubChem (National Center for Advancing Translational Sciences (NCATS))
